Measurements taken from PubChem BioAssay AID624263 (National Center for Advancing Translational Sciences (NCATS), 2012).
Values joined by “and” are separate entries in the source; they are usually repeats but may differ in a detail not shown here. Identical values can stand only once. The whole screen tested about 410,000 compounds, of which about 820 (0.2%) were called active. Another 2% or so got no clear call; they are omitted. Calls come from the whole dose curve; as a rule, active = well fitted activation curve with a large enough effect; inconclusive = small, poorly fitted or top-dose-only effect; inactive = flat fitted curve, though single readings scatter; cell line not stated here. The full list was thinned out, with actives kept by preference. Where a structure was tested more than once in an assay, its records may differ in their call.

Assay: A Quantitative High throughput Screen to Identify Chemical Modulators of PINK1 Expression; note: nearly all actives have a fitted effect of over 65% in size; for activation (PINK1 increase): % of control where 0% means no effect
Conditions: PINK1 immunofluorescence, high-content cytometry, 24 h; series mostly up to 76.6 µM; activation (PINK1 increase): at the top concentration
From the text: The overall goal of this project is to develop new tools for understanding and treating the mitochondrial basis for neurodegenerative disease such as Parkinson's disease (PD). The PINK1 campaign was developed from recent data pointing towards mitochondrial dysfunction as a major contributor to dopaminergic neuron loss. The discovery of PINK1/Parkin mediated mitophagy has highlighted the potential for mitochondrial quality control as a novel target for therapeutic intervention. […] A second aim of this project is the development of chemical probes to study the mechanics of mitochondrial quality control. As the PINK1/Parkin mitophagy pathway is a relative recent discovery, no specific chemical probes are available that modulate the process. Presently, only crude tools that cause nonspecific mitochondrial damage are available. To advance the understanding of mitophagy, specific, well characterized chemicals that target various steps of mitophagy regulation need to be developed. New chemical probes may have the ability to dynamically manipulate mitophagy in model organisms such as rodents and zebrafish, advancing our understanding of the process in development and disease. This HTS campaign seeks to discover an activator of PINK1 expression by modulation at the level of post-translational processing.
The PINK1 assay determines the amount and localization of PINK1 protein in a cell using a combination of immunofluorescence and cell staining. The goal of the assay is to determine small molecules that can increase the expression of Pink1 on or inside the cell's mitochondria (ideally without mitochondrial depolarization) using a stable cell line. Since PINK1 protein is rapidly degraded in un-perturbed cells, compounds that induce the enhancement of PINK1 protein expression are identified by determining PINK1 immunofluorescence in conjunction with a mitochondrial, cell, and nuclear marker post fixation. To facilitate rapid high content screening, the primary assay is run in a decision-based HTS mode where compound titration data collected by laser-scanning microplate cytometers is processed and only promising compound series are passed off for high content drill down.
1 Add cells to black, clear-bottom, low-base 1536-well plates 6 uL (250 cells/well)
2 Incubate in TC incubator (12 hours)
3 Pin compounds or DMSO controls 23 nL (5 concentrations per compound set)
4 Dispense CCCP to control columns
5 Incubate in TC incubator 24 hours
6 Aspirate media and fix cells (5 uL of fixative containing nuclear dye)
7 Incubate 15 minutes at RT
8 Wash in PBSTween (12 uL/well)
9 Wash in PBSTriton (12 uL/well)
10 Aspirate wash and add Blocking buffer (4 uL/well)
12 Aspirate block and add primary antibodies 3.5 (uL/well)
13 Incubate 12 hours at 10 degrees C
14 Wash in PBSTween-20 two times (12 uL/well)
15 Aspirate wash and add secondary antibodies (12 uL/well)
17 Wash in PBSTween (12 uL/well)
18 Wash in PBSTween with cell stain (12 uL/well)
19 Read plates on Acumen EX3 and determine Wells2Cells coordinates
Potency is the fitted concentration of half-maximal effect.

| SMILES | activation (PINK1 increase) | Potency |
| --- | --- | --- |
| O=C(c1cccc(Cn2cccn2)c1)N1CCOc2c(cc(-c3csc4ccccc34)cc2OC2CCOC2)C1 (configuration not stated) | 0.191% (inactive) |  |
| O=C(CCCn1c(SCC(=O)c2ccc(F)cc2)nc2ccccc2c1=O)NCc1ccco1 |  | 15.8 µM (active) |
| O=[N+]([O-])c1ccc(NS(=O)(=O)c2ccccc2)c(Cl)c1 |  | 39.8 µM (active) |
| Cc1cccc(OCC(O)CN2CCN(S(=O)(=O)c3ccc(C)cc3C)CC2)c1 (configuration not stated) | 0.654% (inactive) |  |
| Cc1ccc(NC(=O)CCC(=O)N2CCC(c3ccccc3)=N2)cc1S(=O)(=O)N1CCCCC1 |  | 11.2 µM (active) |
| CCOc1ccc(CCNC(=O)c2csc3c2CCCCC3)cc1 | 2.82% (inactive) |  |
| OCC(O)C(O)C(O)C(O)C=Nc1ccc(/C=C/c2ccnc3ccccc23)cc1 (configuration not stated) | 0.535% (inactive) |  |
| O=C(c1cn(CC2CCCN(Cc3cc4ccccc4s3)C2)nn1)N1CCCC1 (configuration not stated) | -0.201% (inactive) |  |
| O=Nc1c(O)cc(O)c2ccccc12 | 1.49% (inactive) |  |
| O=C(N/N=C/c1cccc2cccnc12)[C@H]1C[C@@H]1c1ccccc1 | -0.0622% (inactive) |  |
| COc1ccc(CN2CCC3(CCC(CNC(=O)c4ccco4)O3)CC2)cc1OC (configuration not stated) | 1.17% (inactive) |  |
| CC(C)(C)c1ccc(C(=O)C[n+]2cccc3cc(Cl)ccc32)cc1 | 5.06% (inactive) |  |
| COc1cc(=O)n2c(c1C(=O)NC(C)c1ccco1)CCN(C(=O)c1cn3ccc(C)cc3n1)CC2 (configuration not stated) | 0.949% (inactive) |  |
| CNCCCOc1cc2nc(N3CCCN(C)CC3)nc(NC3CCN(C)CC3)c2cc1OC | 0.921% (inactive) |  |
| COc1ccccc1C1CN(CCNC(=O)C2=CCCC2)Cc2ccccc2O1 (configuration not stated) | 2.63% (inactive) |  |
| COc1ccccc1-c1ccnc(-n2ncc(C(=O)NCCc3ccncc3)c2C)n1 | 1.69% (inactive) |  |
| COCC1CCCN(Cc2ccc3c(c2)CN(C(=O)c2ccnn2C)CCO3)C1 (configuration not stated) | 0.143% (inactive) |  |
| O=c1c(CN2CCOc3ccc(CN4CCC(Oc5cccnc5)CC4)cc3C2)coc2ccccc12 | -0.312% (inactive) |  |
| CC(=O)c1ccc(NC(=O)C(C)NCc2ccc(Cl)cc2)cc1 (configuration not stated) | 0.227% (inactive) |  |
| COc1cc(=O)n2c(c1C(=O)N(C)Cc1nccs1)CCN(Cc1ccc(Cl)cc1)CC2 | 1.54% (inactive) |  |
| COc1ccc(Cl)cc1-c1cc(C(=O)Nc2cc(OC)c(OC)c(OC)c2)[nH]n1 | -1.2% (inactive) |  |
| COCC(C)NC(=O)c1ccc(-n2nc(C(F)(F)F)cc2-c2cccs2)cc1 (configuration not stated) | -2.38% (inactive) |  |
| COCCn1c(=O)c(-c2ccc(OC)cc2)nc2cnc(Oc3cccc(Cl)c3)nc21 | 1.63% (inactive) |  |

| SMILES | activation (PINK1 increase) | Potency |
| --- | --- | --- |
| O=C(CCc1ccccc1)Nc1ncc([N+](=O)[O-])s1 |  | 20 µM (active) |
| O=C(Nc1nnc(S(=O)(=O)N2CCOCC2)s1)c1cccc(Br)c1 |  | inactive |
| COc1ccccc1CNC(=O)C1CCN(c2nc3ccccc3o2)CC1 |  | 2.82 µM (active) |
| Oc1c(Br)cccc1/C=N/Nc1c(F)c(F)c(F)c(F)c1F |  | 39.8 µM (active) |
| CC(=O)Nc1ccccc1-c1nc(CNC(=O)c2ccc(Cl)cc2)c(C)o1 | 0.266% (inactive) |  |
| COC(=O)c1sc(NC(=O)c2csc3c2CCCC3)nc1C |  | 10 µM (active) |
| CN(C(=O)CSc1nnc(NC(=O)Nc2ccccc2)s1)c1ccccc1 | 1.45% (inactive) |  |
| Cc1ccc(-c2ccc(C(=O)N3CCc4nnc(CNC(=O)c5ccccc5)n4CC3)cc2)cc1 | 0.715% (inactive) |  |
| Cc1nn(Cc2ccc(F)cc2)c(C)c1NC(=O)c1cc(CC(C)C)on1 | 0.475% (inactive) |  |
| COc1ccc(CCNC(=O)CCCCn2c(=O)c3ccccc3n(Cc3ccccc3)c2=O)cc1OC | 1.18% (inactive) |  |
| CCCCOc1ccc(C(=O)NO)cc1 | 1.55% (inactive) |  |
| COC(=O)c1ccccc1C(=O)NCc1nc(N2CCCC2)c2cccc(C)c2n1 | -0.339% (inactive) |  |
| COc1ccc(-n2c(CNC(=O)c3cc(C(F)(F)F)ccc3Cl)nnc2SC)cc1 | -0.22% (inactive) |  |
| O=C(C(=O)N1CCOc2ccc(CN3CCN(Cc4ccccn4)CC3)cc2C1)c1ccccc1 | 0.0595% (inactive) |  |
| O=C(CCc1ccccc1)Nc1ccc(NC(=O)C2CC2)nc1 | -1.31% (inactive) |  |
| Cc1[nH]c2c(C(=O)NCC3Cc4cccc(-c5cccnc5)c4O3)cccc2c1C (configuration not stated) | 1.19% (inactive) |  |
| O=C(CSc1nc2ccccc2c(=O)n1CCCO)NC1CC1 | 0.89% (inactive) |  |
| O=C(CCc1ccccc1)Nc1ccc(NC(=O)C2CCCCC2)nc1 | 9.37% (inactive) |  |
| COc1ccc2c(c1)c(=Cc1ccc(N(C)C)cc1)c1cc(-c3ccccc3)[n+](C)n12 | -1.26% (inactive) |  |
| Cc1ccc(NC(=O)Nc2nnc(-c3ccncc3)s2)cc1 |  | 15.8 µM (active) |
| O=C(NNS(=O)(=O)c1ccc(F)cc1)c1ccc([N+](=O)[O-])cc1Cl | 1.65% (inactive) |  |
| COc1cc2nc(N3CCCN(C)CC3)nc(NC(C)C)c2cc1OC | 2.45% (inactive) |  |
| Cc1cc(-c2ccnc(-n3ncc(C(=O)NCCc4ccncc4)c3C)n2)c(C)s1 | 0.637% (inactive) |  |

| SMILES | activation (PINK1 increase) | Potency |
| --- | --- | --- |
| S=c1[nH]c(=S)c2n[nH]nc2[nH]1 | 0.817% (inactive) |  |
| COc1ccc(C)cc1N1C(=O)[C@@H]2C[C@H]1CN2Cc1cccc(OC)c1O | 0.987% (inactive) |  |
| COc1ccc2[nH]cc(CCNc3ncnc4ccc(-c5ccc(C(=O)N(C)C)cc5)cc34)c2c1 | 1.44% (inactive) |  |
| O=C(N/N=C/c1sc(N2CCCCC2)nc1-c1cccs1)c1cccnc1 |  | 20 µM (active) |
| FC(F)(F)c1cccc(-c2cn[nH]c2C2CCCN(Cc3cccn3-c3ccccn3)C2)c1 (configuration not stated) | 1.02% (inactive) |  |
| O=c1c(-c2ccc(F)cc2)nc2cnc(N3CCOCC3)nc2n1-c1ccccc1 | 0.858% (inactive) |  |
| COc1ccccc1C(=O)N[C@@H]1c2ccccc2C2(CCN(C(=O)c3csnn3)CC2)[C@H]1OC | -0.317% (inactive) |  |
| COc1ccc(C(F)(F)F)cc1NC(=O)c1sc2nc(-c3cccs3)ccc2c1N | 16.7% (inactive) |  |
| C=CCSc1nsc(NC(=O)Nc2cccc(C(C)=O)c2)n1 |  | 15.8 µM (active) |
| CC(C)S(=O)(=O)c1csc(NC(=O)Nc2ccc(Cl)cc2)c1Cl |  | 15.8 µM (active) |
| COc1cc(C)c(CN2CCc3nnc(C(C)NC(=O)c4cccnc4)n3CC2)cc1C (configuration not stated) | 0.397% (inactive) |  |
| O=C(NN=Cc1ccccc1O)NN=Cc1ccccc1O |  | 0.891 µM (active) |
| O=C(c1cccnc1)N1CCN(S(=O)(=O)c2cccs2)CC1 | 0.0275% (inactive) |  |
| O=C(CN1Cc2ccccc2OC(c2ccccc2)C1)N1CCCCC1c1cccnc1 (configuration not stated) | 0.558% (inactive) |  |
| O=C(Nc1nnc(S(=O)(=O)N2CCCCCC2)s1)c1cccc(Br)c1 |  | inactive and 28.2 µM (active) |
| CO[C@H]1[C@H](NC(=O)C(C)C)c2ccccc2C12CCN(Cc1cnc(N(C)C)s1)CC2 | 0.667% (inactive) |  |
| CCN(CC)/[N+]([O-])=N/OCOC(=O)Cc1c(C)n(C(=O)c2ccc(Cl)cc2)c2ccc(OC)cc12 | -1.4% (inactive) |  |
| COc1cc2nc(N3CCCN(C)CC3)nc(NC3CC3)c2cc1OC | 1.39% (inactive) |  |
| CCCCN(C)S(=O)(=O)c1ccc(C(=O)Nc2sc3c(c2C(N)=O)CC(C)(C)NC3(C)C)cc1 | -2.36% (inactive) |  |
| CC12CCC(C(=O)N(CCC#N)CCC#N)(CC1=O)C2(C)C (configuration not stated) |  | 5.01 µM (active) |
| O=C(Nc1ccc([N+](=O)[O-])cc1)c1cnn2c1NC(=C1CC1)C=C2C(F)F | -0.0813% (inactive) |  |
